Results filed as inconclusive are left out. Active and inactive are the calls of the source. Calls follow the shape of the dose curve; as a rule, active = well fitted cell-killing curve with a large enough effect; inconclusive = small, poorly fitted or top-dose-only effect, or effect the other way; inactive = no such curve, though single readings can be large or run the other way.
What was measured:
[1] = Quantitative High-Throughput drug screen in 47 multiple myeloma cell lines against the NCATS MIPE library collection: KMS34_JCRB cell viability assay (AID 1918985); also: nearly all actives have a fitted effect of over 40% in size
Outline: (§1)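 ATP-based luminescence (CellTiter-Glo, 5 min RT incubation) quantified surviving cells following two days' treatment with MIPE 4.0 agents at 37 °C, 5% CO2.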

[2] = Quantitative High-Throughput drug screen in 47 multiple myeloma cell lines against the NCATS MIPE library collection: OPM1_PLB cell viability assay (AID 1918989); also: nearly all actives have a fitted effect of over 40% in size
Outline: as §1

[3] = Quantitative High-Throughput drug screen in 47 multiple myeloma cell lines against the NCATS MIPE library collection: PCM6_Riken cell viability assay (AID 1919870); also: nearly all actives have a fitted effect of over 30% in size
Outline: as §1

[4] = Quantitative High-Throughput drug screen in 47 multiple myeloma cell lines against the NCATS MIPE library collection: RPMI8226_ATCC cell viability assay (AID 1919871); also: nearly all actives have a fitted effect of over 30% in size
Outline: as §1

[5] = Quantitative High-Throughput drug screen in 47 multiple myeloma cell lines against the NCATS MIPE library collection: OPM2_DSMZ cell viability assay (AID 1919872); also: nearly all actives have a fitted effect of over 30% in size
Outline: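 qHTS of the MIPE 4.0 collection: 500 myeloma cells/well, 48 h drug exposure at 37C in 5% CO2, then CellTiter-Glo for 5 min at room temperature before luminescence reading.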

[6] = Quantitative High-Throughput drug screen in 47 multiple myeloma cell lines against the NCATS MIPE library collection: OCIMY7_PLB cell viability assay (AID 1918987); also: nearly all actives have a fitted effect of over 65% in size
Outline: as §1

[7] = Quantitative High-Throughput drug screen in 47 multiple myeloma cell lines against the NCATS MIPE library collection: OCIMY5_PLB cell viability assay (AID 1918988); also: nearly all actives have a fitted effect of over 65% in size
Outline: as §1

[8] = Quantitative High-Throughput drug screen in 47 multiple myeloma cell lines against the NCATS MIPE library collection: VP6_DJ cell viability assay (AID 1919867); also: nearly all actives have a fitted effect of over 40% in size
Outline: as §1

[9] = Quantitative High-Throughput drug screen in 47 multiple myeloma cell lines against the NCATS MIPE library collection: L363_DSMZ cell viability assay (AID 1918984); also: nearly all actives have a fitted effect of over 40% in size
Outline: as §1

[10] = Quantitative High-Throughput drug screen in 47 multiple myeloma cell lines against the NCATS MIPE library collection: XG6_PLB cell viability assay (AID 1919865); also: nearly all actives have a fitted effect of over 40% in size
Outline: as §1

Measured: Potency
Potency is read from the fitted curve at half-maximal effect.

O=C(O)C(=O)c1cn(Cc2ccccc2)c2ccc(-c3ccc(OC(F)(F)F)cc3)cc12
inactive: [1] | [2] | [4] | [5]
active: [3] 16.6 µM

CN(C)CCc1ccc(O)cc1
inactive: [1] | [6] | [7] | [2] | [3] | [4] | [5]
active: [8] 6.62 µM

C[C@@H]1[C@@H](CC(C[C@H]2O[C@@H]3O[C@]4(C)CC[C@@H]5[C@H](C)CC[C@@H]([C@H]2C)[C@@]35OO4)C[S+](=O)([O-])c2ccc(COC(=O)N(C)C)cc2)O[C@@H]2O[C@]3(C)CC[C@H]4[C@H](C)CC[C@@H]1[C@@]24OO3 (stereo partly specified)
active: [9] 46.9 nM | [1] 74.3 nM | [6] 0.0833 µM | [7] 0.209 µM | [2] 0.372 µM | [10] 0.264 µM | [8] 0.372 µM | [3] 0.418 µM | [4] 0.296 µM

COc1ccc2c(c1OC)CN1CCc3cc4c(cc3C1C2)OCO4 (stereo unspecified)
inactive: [1] | [6] | [2] | [4] | [5]
active: [9] 5900 nM | [10] 20.9 µM | [8] 5.9 µM | [3] 16.6 µM

C[C@@H]1O[C@@H](O[C@H]2C[C@@H](O)[C@]3(CO)[C@H]4[C@H](O)C[C@]5(C)[C@@H](C6=CC(=O)OC6)CC[C@]5(O)[C@@H]4CC[C@]3(O)C2)[C@H](O)[C@H](O)[C@H]1O
active: [9] 46.9 nM | [1] 59 nM | [6] 0.0148 µM | [7] 0.0235 µM | [10] 0.0187 µM | [8] 0.0166 µM | [3] 0.0187 µM

NCC1(CC(=O)O)CCCCC1
active: [3] 16.6 µM
inactive: [2] | [4] | [5]

CC(O)(CS(=O)(=O)c1ccc(F)cc1)C(=O)Nc1ccc(C#N)c(C(F)(F)F)c1 (stereo unspecified)
active: [9] 1480 nM | [6] 0.743 µM | [7] 0.332 µM | [2] 3.32 µM | [10] 0.0935 µM | [8] 0.743 µM | [3] 0.59 µM
inactive: [4]

Cn1cc(C2=C(c3cn(C4CCN(Cc5ccccn5)CC4)c4ccccc34)C(=O)NC2=O)c2ccccc21
inactive: [4]
active: [9] 833 nM | [1] 10500 nM | [6] 3.72 µM | [7] 7.43 µM | [2] 16.6 µM | [10] 2.96 µM | [8] 11.8 µM | [3] 9.35 µM

COC1(CS(=O)c2ccccc2)CCN(CCc2c[nH]c3ccc(F)cc23)CC1 (stereo unspecified)
inactive: [1] | [3] | [5]
active: [10] 16.6 µM | [4] 7.43 µM

Cn1c(CCCC(=O)O)nc2cc(N(CCCl)CCCl)ccc21
active: [6] 6.62 µM | [7] 8.33 µM | [10] 14.8 µM
inactive: [9] | [2] | [8]

Cc1sc2c(c1C)C(c1ccc(Cl)cc1)=N[C@@H](CC(=O)OC(C)(C)C)c1nnc(C)n1-2
active: [9] 132 nM | [1] 235 nM | [7] 0.132 µM | [2] 0.0743 µM | [10] 7.43 µM | [8] 0.0833 µM | [3] 2.96 µM

C[C@@H]1[C@@H](C(=O)C[C@H]2O[C@@H]3O[C@]4(C)CC[C@@H]5[C@H](C)CC[C@@H]([C@H]2C)[C@@]35OO4)O[C@@H]2O[C@]3(C)CC[C@H]4[C@H](C)CC[C@@H]1[C@@]24OO3
active: [9] 59 nM | [1] 235 nM | [6] 0.0743 µM | [7] 0.332 µM | [2] 0.418 µM | [4] 0.833 µM | [5] 0.372 µM

CCCC(C)(COC(N)=O)COC(=O)NC(C)C (stereo unspecified)
inactive: [9] | [6] | [7] | [8] | [3] | [4] | [5]

CC(C)CC(N(C)C)C1(c2ccc(Cl)cc2)CCC1 (stereo unspecified)
inactive: [9] | [1] | [2] | [10] | [5]

Fc1ccc(C(OCCN2CCN(CCCc3ccccc3)CC2)c2ccc(F)cc2)cc1
active: [6] 7.43 µM | [7] 13.2 µM | [2] 16.6 µM | [10] 7.43 µM | [8] 9.35 µM | [3] 10.5 µM | [4] 18.7 µM | [5] 23.5 µM
inactive: [9]

O=P1(NCCCl)OCCCN1CCCl (stereo unspecified)
inactive: [3] | [5]
active: [6] 8.33 µM | [7] 18.7 µM | [2] 16.6 µM | [10] 16.6 µM | [8] 6.62 µM

COC[C@@H](NC(C)=O)C(=O)NCc1ccccc1
inactive: [9] | [1] | [7] | [2] | [10] | [8] | [3] | [4] | [5]

C#CCN(C)[C@H](C)Cc1ccccc1
inactive: [9] | [1] | [2] | [5]

CN(C)[C@@H]1C(=O)C(C(N)=O)=C(O)[C@@]2(O)C(=O)C3=C(O)c4c(O)cccc4[C@@](C)(O)[C@H]3C[C@@H]12
inactive: [9] | [10] | [3]
active: [4] 5.9 µM | [5] 16.6 µM

CNC(=O)c1ccc(N2C(=S)N(c3ccc(C#N)c(C(F)(F)F)c3)C(=O)C23CCC3)cc1F
active: [6] 2.96 µM | [7] 1.32 µM | [10] 1.05 µM | [8] 8.33 µM | [3] 7.43 µM
inactive: [4] | [5]

CNC(=O)N1N=C(c2ccc(N)cc2)c2cc3c(cc2CC1C)OCO3 (stereo unspecified)
active: [9] 5260 nM | [6] 1.48 µM | [7] 3.72 µM | [2] 4.69 µM | [10] 7.43 µM | [8] 2.64 µM | [3] 13.2 µM

CN(C)CCN(C)CCc1ccc(Cl)c(Cl)c1
inactive: [7] | [2] | [10] | [8] | [4] | [5]

N[C@@H](Cc1ccc(N(CCCl)CCCl)cc1)C(=O)O
active: [9] 5260 nM | [1] 16600 nM | [6] 0.662 µM | [7] 9.35 µM | [2] 13.2 µM | [10] 1.18 µM | [8] 11.8 µM | [3] 3.72 µM | [5] 18.7 µM

CC1=C2C[C@@H]3[C@@H](CC=C4C[C@@H](O)CC[C@@]43C)[C@@H]2CC[C@]12O[C@H]1C[C@H](C)CN[C@H]1[C@H]2C
inactive: [1] | [10] | [3] | [5]
active: [7] 11.8 µM | [2] 0.0469 µM | [4] 6.62 µM

CN1CCN(C(=O)O[C@H]2c3nccnc3C(=O)N2c2ccc(Cl)cn2)CC1
inactive: [1] | [6] | [2] | [10] | [8] | [3] | [4] | [5]

CNCC(O)c1ccc(O)cc1 (stereo unspecified)
inactive: [1] | [6] | [2] | [4] | [5]

C=C(C)[C@H]1Cc2c(ccc3c2O[C@@H]2COc4cc(OC)c(OC)cc4[C@@H]2C3=O)O1
active: [9] 148 nM | [6] 1.05 µM | [7] 0.833 µM | [2] 7.43 µM | [10] 0.526 µM | [8] 0.166 µM | [5] 4.69 µM

COC[C@H]1OC(=O)c2coc3c2[C@@]1(C)C1=C(C3=O)C2CCC(=O)[C@@]2(C)C[C@H]1OC(C)=O (stereo partly specified)
active: [9] 11800 nM | [1] 7430 nM | [6] 0.743 µM | [7] 14.8 µM | [2] 0.833 µM | [10] 4.18 µM | [8] 3.72 µM | [3] 3.32 µM | [4] 5.9 µM | [5] 10.5 µM

COc1ccc(C(CN(C)C)C2(O)CCCCC2)cc1 (stereo unspecified)
inactive: [9] | [1] | [2] | [4] | [5]

O=C1CC[C@@]2(O)[C@H]3Cc4ccc(O)c5c4[C@@]2(CCN3CC2CC2)[C@H]1O5
active: [2] 7.43 µM
inactive: [1] | [10] | [3] | [5]

Cc1cccc(C)c1NC(=O)CN1CCCC1=O
inactive: [9] | [1] | [6] | [7] | [10] | [3] | [4] | [5]

O=c1[nH]c2ccccc2n1CCCN1CCC(n2c(=O)[nH]c3cc(Cl)ccc32)CC1
active: [10] 20.9 µM | [8] 13.2 µM | [3] 2.96 µM
inactive: [2] | [5]

Cc1cc(SCc2sc(-c3ccc(C(F)(F)F)c(F)c3)nc2C)ccc1OCC(=O)O
active: [6] 20.9 µM | [7] 13.2 µM | [2] 20.9 µM | [3] 20.9 µM | [4] 18.7 µM
inactive: [5]

COc1ccc(C(=O)c2c(C)n(CCN3CCOCC3)c3ccccc23)cc1
inactive: [2] | [10] | [8] | [3] | [4] | [5]
